The sample as a whole holds a higher share of hits than the screen did.
Pf apPOL inh = Pf-apPOL DNA polymerase inhibition; inhibition, % at 10 µM; hit rate 0.25% among 210,000; Recombinant Pf-apPOL, molecular beacon fluorescence, 1.5 h
mHTT-CaM PPI inh = disrupts binding of mutant huntingtin to calmodulin. P42858. AlphaScreen His-mHTT/GST-CaM binding, luminescence. inhibition, % at 15 µM. hit rate 3.6% among 190,000. AID 1671202;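 further: 0% = both proteins with DMSO and 100% = one protein alone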
An asterisk follows results filed as active; . = no result shown; ! = not confirmed by another sample. No stated cut-off is given here; in the data, active means inhibition above about 50%; inactive means the rest.

SMILES	Pf apPOL inh	mHTT-CaM PPI inh
O=C(NC(Nc1ccc([N+](=O)[O-])cc1)C(Cl)(Cl)Cl)c1cccc([N+](=O)[O-])c1 (stereo not drawn)	-1	98*
CC(C)NC(=O)c1csc(COc2cc(Cl)ccc2Cl)n1	-3	-22
c1ccc(Nc2nc(-c3ccccc3)[n+](-c3ccccc3)s2)cc1	-8	22
CC(=O)N(O)C(C)c1ccc(OCc2ccncc2)cc1 (stereo not drawn)	-5	-2
O=C(c1ccc(C(F)(F)F)cc1)N1CCC(=O)N([C@H](COCc2ccc(Cl)cc2)Cc2ccccc2)CC1	-7	100*
O=c1cc2oc3cc(O)c(-c4ccc(O)cc4O)cc3nc-2cc1-c1ccc(O)cc1O	.	100*
CCCCC(=O)N1CC(c2nc(-c3cccnc3)no2)C2(CCOCC2)C1 (stereo not drawn)	-7	-4
CCN(CC)C(=O)Oc1c(I)cc(Cl)c2cccnc12	-9	-1
O=C(NC1CCCCC1)c1ccc2c3c(onc13)-c1ccccc1C2=O	2	42
Cc1nnc2ccc(-c3cccc(NC(=O)c4cc(Br)ccc4Cl)c3)nn12	-4	57*
Cc1ccc(-c2nc(C(=O)NC(C)(C)C)cs2)n1C	-16	16
O=C(NC(Nc1ccccc1)C(Cl)(Cl)Cl)c1ccccc1Cl (stereo not drawn)	-494	-8
O=C(NCC(O)Cc1ccccc1)C1CCCCC1 (stereo not drawn)	-6	0
COCCNC(=O)NCC1CCN(CCOC)CC1	-6	-18
COc1cc(/C=C2\C(=O)Nc3ccc(Br)cc32)cc(Br)c1O	-6	100*
Cc1cccc(-c2cc3n(n2)CCCN(C(=O)CCCc2ccccc2)C3)c1	-9	56*
Cc1oc2cc(O)ccc2c(=O)c1-c1ccccc1	0	-3
O=C(c1cnn2cc(Br)cnc12)N1CCCC1c1cccc(F)c1 (stereo not drawn)	-5	25
COc1cc(NC(=O)c2cc(-c3ccccc3)n[nH]2)c2ncccc2c1	6	30
O=C1c2[nH]nc(-c3ccccc3)c2C(c2ccccc2[N+](=O)[O-])N1c1ccccc1 (stereo not drawn)	-1	59*
CN1CCN(NC(=O)C(=O)Nc2ccc(C(F)(F)F)cc2)CC1	-4	-4
Cc1nnc2c(NC(=O)c3ccccn3)cccn12	-16	31
COCCNC(=O)C1Cc2ccccc2N2CCN(c3cccc(Cl)c3)CC12 (stereo not drawn)	2	57*
COc1ccc(C(Nc2ccccn2)c2ccc3cccnc3c2O)cc1OC (stereo not drawn)	-4	100*
Cc1cccc(NC(=O)N2CCC(N3CCN(Cc4ccccc4)C3=O)CC2)c1	1	-3
SMILES	Pf apPOL inh	mHTT-CaM PPI inh
CCOC(=O)N1CCN(C(=O)CCc2csc(NC(=O)c3ccc(F)cc3)n2)CC1	-8	-15
CC1=CC(=NS(=O)(=O)c2ccc([N+](=O)[O-])cc2)C=C(C)C1=O	1	67*
Cc1ccccc1-n1nc2c(c1NC(=O)C(C)(C)C)CS(=O)C2 (stereo not drawn)	-2	-3
CCC(=O)N1CCc2sc(S(=O)(=O)Nc3ccccc3)cc2C1	0	9
COc1ccc(OC)c(NC(=O)c2c(NC(=O)CN3CCCC(C)C3)sc3c2CCC3)c1 (stereo not drawn)	-10	-3
CSc1ccccc1NC(=O)C(=O)NCC1CCN(Cc2ccsc2)CC1	-5	-4
COc1ccc(C2/C=C\CN(Cc3ccco3)CC(=O)N2Cc2ccc(F)cc2)cc1 (stereo not drawn)	-4	61*
CS(=O)(=O)N1CCC(C(=O)NCC2(O)CCc3ccccc32)CC1 (stereo not drawn)	-6	-7
CCN(C)c1nc(-c2cccc(F)c2)c2c(N)n(-c3cccc(F)c3)nc2n1	2	57*
O=C(Nc1nnc(-c2ccccc2)s1)c1csc2c1CCCC2	-2	2
COc1ccc(C(NC(C)=O)c2cc(Cl)c3cccnc3c2O)cc1OC (stereo not drawn)	4	100*!
CCOCCCNC(=O)N1CCCCCC1c1ccc(Cl)cc1 (stereo not drawn)	4	10
Cc1cccc(CC(=O)N2CCc3c(nc4cc(-c5ccccc5)[nH]n4c3=O)C2)c1	-6	74*
Cc1nccn1-c1cc(NCCNC(=O)Nc2ccc(F)c(Cl)c2)ncn1	-4	-16
CC(C)C1C(=O)N(Cc2cn(CCC3OCCCO3)nn2)CCS(=O)(=O)N1Cc1ccc(-c2ccc(F)cc2)cc1 (stereo not drawn)	-1	70*
O=C1N=C(N2CCCCC2)S/C1=C/C1=Cc2ccccc2OC1	-7	66*
CN1C(=O)c2ccccc2Oc2ccc(C(=O)NC3CCCC3)cc21	-3	-3
COc1ccccc1CCC(=O)N1CCCn2nc(-c3ccc(C)cc3)cc2C1	-4	35
O=[N+]([O-])c1ccc(-c2cn3c(n2)SCC3)cc1	-13	18
CC(=O)C1=C(O)C(=O)N(CCO)C1c1ccc(F)cc1 (stereo not drawn)	2	-4
